Test results: the supplement of paper PMC10849652
About 7,900 targets were measured; listed, in parts, are those with a hit and a random draw of the rest. About 0.6% of all pairs of compound and target were hits. A number with no mark means an inactive call.

What was measured:
Assay in all cases: log2 fold change, soluble protein after heating vs DMSO (PISA); higher = thermal stabilisation; K562 cells, 10 uM, 30 min; active = over 0.2 and 3.5 SD of the protein, either way, in both replicates (recomputed)
[1] = compound: CC1=C(C=C(C=C1)NC(=O)C2=CC(=CC=C2)C(C)(C)C#N)NC3=CC4=C(C=C3)N=CN(C4=O)C
Procedure, shortened: (§1)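 Quantification of soluble protein used TMTpro 16plex LC-MS/MS, with channel sums equalised. Samples were the supernatant after 21,000xg for 90 min of pooled aliquots from K562 cells (2×10^6 cells/mL) treated with 10 μM compound for 30 min, heated for 3 min over 48°C-58°C, and extracted in PBS with 0.5% NP-40 at 4°C. Values, from duplicates, describe thermal stability against control samples on a log2 fold-change scale.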

[2] = compound: CC1=C(C=C(C=C1)NC(=O)C2=CC(=CC=C2)N(C)C)NC(=O)C3=CC=C(C=C3)O
Procedure, shortened: as §1

[3] = compound: CC1=CC=C(C=C1)SC2=C3C=C(SC3=CN=C2)C(=O)N
Procedure, shortened: as §1

[4] = compound: CC1=NC(=CC=C1)C2=C(N=C(N2)C(C)(C)C)C3=CC4=NC=CN=C4C=C3
Procedure, shortened: as §1

Nexturastat A = compound: CCCCN(Cc1ccc(C(=O)NO)cc1)C(=O)Nc1ccccc1 [Nexturastat A]
Procedure, shortened: as §1

vemurafenib = compound: CCCS(=O)(=O)Nc1ccc(F)c(C(=O)c2c[nH]c3ncc(-c4ccc(Cl)cc4)cc23)c1F [vemurafenib]
Procedure, shortened: as §1

[5] = compound: CCCS(=O)(=O)Nc1ccc(F)c(C(=O)c2c[nH]c3ncc(Cl)cc23)c1F
Procedure, shortened: as §1

[6] = compound: CCCc1cc(C)[nH]c(=O)c1CNC(=O)c1cc(-c2ccnc(N3CCN(C)CC3)c2)cc2c1cnn2C(C)C
Procedure, shortened: as §1

givinostat = compound: CCN(CC)Cc1ccc2cc(COC(=O)Nc3ccc(C(=O)NO)cc3)ccc2c1 [givinostat]
Procedure, shortened: as §1

barasertib = compound: CCN(CCCOc1ccc2c(Nc3cc(CC(=O)Nc4cccc(F)c4)[nH]n3)ncnc2c1)CCOP(=O)(O)O [barasertib]
Procedure, shortened: as §1

[7] = compound: CC[C@@H]1C(=O)N(C)c2cnc(Nc3ccc(C(=O)NC4CCN(C)CC4)cc3OC)nc2N1C1CCCC1
Procedure, shortened: as §1

volasertib = compound: CC[C@@H]1C(=O)N(C)c2cnc(Nc3ccc(C(=O)N[C@H]4CC[C@H](N5CCN(CC6CC6)CC5)CC4)cc3OC)nc2N1C(C)C [volasertib]
Procedure, shortened: as §1

[8] = compound: CC[C@H](C)N1C=C(C2=C(C=C(C=C21)C3=CN=C(C=C3)N4CCNCC4)C(=O)NCC5=C(C=C(NC5=O)C)C)C
Procedure, shortened: as §1

epoxomicin = compound: CC[C@H](C)[C@@H](C(=O)N[C@@H]([C@@H](C)O)C(=O)N[C@@H](CC(C)C)C(=O)[C@]1(CO1)C)NC(=O)[C@H]([C@@H](C)CC)N(C)C(=O)C [epoxomicin]
Procedure, shortened: as §1

[9] = compound: CCn1c(C(=O)N(C2CC2)C2CC2)cc2c3c(ncn3C)c(Nc3cc(C)n(C)n3)nc21
Procedure, shortened: as §1

[10] = compound: CCn1cc(-c2ccnc3[nH]c(-c4cccc(CN(C)C)c4)cc23)c(-c2ccc(NC(=O)N(C)C)cc2)n1
Procedure, shortened: as §1

[11] = compound: CN(C)CC(=O)Nc1ccc2[nH]c(=O)c3ccccc3c2c1
Procedure, shortened: as §1

rosiglitazone = compound: CN(CCOC1=CC=C(C=C1)C[C@H]2C(=O)NC(=O)S2)C3=CC=CC=N3 (racemic) [rosiglitazone]
Procedure, shortened: as §1

[12] = compound: CN1C2=C(C3=C1C(=O)N(N=C3)CC4=CC(=CC=C4)N)SC(=C2)S(=O)C
Procedure, shortened: as §1

[13] = compound: CN1CCC(CNc2ccc3ncc(-c4cccc(OC(F)(F)F)c4)n3n2)CC1
Procedure, shortened: as §1

Chain of UniProt Q9H5K3 (Q9H5K3 whole entry, looked up): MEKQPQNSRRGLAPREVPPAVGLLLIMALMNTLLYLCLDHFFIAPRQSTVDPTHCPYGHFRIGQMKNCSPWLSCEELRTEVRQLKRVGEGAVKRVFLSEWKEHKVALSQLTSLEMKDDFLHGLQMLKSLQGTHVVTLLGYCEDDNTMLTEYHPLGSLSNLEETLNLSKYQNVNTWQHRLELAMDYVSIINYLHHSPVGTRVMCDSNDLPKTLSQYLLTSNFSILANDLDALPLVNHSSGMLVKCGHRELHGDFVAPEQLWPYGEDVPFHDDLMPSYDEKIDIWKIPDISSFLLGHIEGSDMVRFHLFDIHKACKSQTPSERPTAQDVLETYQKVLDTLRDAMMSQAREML
Chain of UniProt Q8NHP8 (Q8NHP8 whole entry, looked up): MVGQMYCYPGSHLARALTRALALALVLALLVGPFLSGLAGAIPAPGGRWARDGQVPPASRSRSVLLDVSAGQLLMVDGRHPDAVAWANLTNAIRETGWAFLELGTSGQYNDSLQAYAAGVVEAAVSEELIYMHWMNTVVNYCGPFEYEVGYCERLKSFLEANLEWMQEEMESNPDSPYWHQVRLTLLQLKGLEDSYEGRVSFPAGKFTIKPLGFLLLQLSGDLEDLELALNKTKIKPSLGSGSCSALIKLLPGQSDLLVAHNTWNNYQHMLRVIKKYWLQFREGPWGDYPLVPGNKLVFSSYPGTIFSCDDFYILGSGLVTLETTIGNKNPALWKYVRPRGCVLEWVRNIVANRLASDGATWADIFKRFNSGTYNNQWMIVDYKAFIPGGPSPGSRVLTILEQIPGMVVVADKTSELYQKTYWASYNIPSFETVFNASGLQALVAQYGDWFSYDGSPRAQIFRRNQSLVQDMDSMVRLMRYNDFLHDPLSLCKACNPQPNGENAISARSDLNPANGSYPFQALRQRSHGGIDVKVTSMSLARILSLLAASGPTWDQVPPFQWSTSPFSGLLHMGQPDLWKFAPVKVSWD
Chain of UniProt Q9UKL6 (Q9UKL6 whole entry, looked up): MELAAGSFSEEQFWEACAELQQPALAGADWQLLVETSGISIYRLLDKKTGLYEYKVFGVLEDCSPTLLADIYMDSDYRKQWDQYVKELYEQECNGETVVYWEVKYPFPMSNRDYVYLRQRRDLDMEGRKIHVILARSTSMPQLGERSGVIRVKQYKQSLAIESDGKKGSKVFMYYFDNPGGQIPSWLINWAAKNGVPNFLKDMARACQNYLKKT
Chain of UniProt Q13356 (Q13356 whole entry, looked up): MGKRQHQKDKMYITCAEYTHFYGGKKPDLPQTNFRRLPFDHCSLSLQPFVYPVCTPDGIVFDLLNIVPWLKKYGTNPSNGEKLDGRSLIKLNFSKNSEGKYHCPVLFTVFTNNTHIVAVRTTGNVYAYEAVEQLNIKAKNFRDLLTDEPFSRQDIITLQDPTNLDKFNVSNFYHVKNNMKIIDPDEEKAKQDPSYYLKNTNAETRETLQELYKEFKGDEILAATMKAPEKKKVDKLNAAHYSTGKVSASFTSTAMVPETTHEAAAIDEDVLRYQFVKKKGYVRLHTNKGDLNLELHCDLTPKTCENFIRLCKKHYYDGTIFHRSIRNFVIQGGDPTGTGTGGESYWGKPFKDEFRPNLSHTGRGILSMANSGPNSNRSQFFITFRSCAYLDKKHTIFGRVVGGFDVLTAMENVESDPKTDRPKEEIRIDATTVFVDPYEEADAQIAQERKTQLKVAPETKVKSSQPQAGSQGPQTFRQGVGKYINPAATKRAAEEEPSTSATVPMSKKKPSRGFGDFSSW
Chain of UniProt Q15366 (Q15366 whole entry, looked up): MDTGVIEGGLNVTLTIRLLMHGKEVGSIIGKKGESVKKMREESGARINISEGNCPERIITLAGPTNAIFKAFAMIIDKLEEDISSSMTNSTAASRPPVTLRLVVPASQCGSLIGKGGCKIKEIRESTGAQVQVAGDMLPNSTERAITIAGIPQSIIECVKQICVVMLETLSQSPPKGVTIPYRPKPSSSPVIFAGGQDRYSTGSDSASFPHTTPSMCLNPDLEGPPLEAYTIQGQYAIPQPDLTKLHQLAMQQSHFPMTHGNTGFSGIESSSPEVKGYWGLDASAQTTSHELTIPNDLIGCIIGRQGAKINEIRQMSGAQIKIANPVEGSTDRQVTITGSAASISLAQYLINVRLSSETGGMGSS
Chain of UniProt O00625 (O00625 whole entry, looked up): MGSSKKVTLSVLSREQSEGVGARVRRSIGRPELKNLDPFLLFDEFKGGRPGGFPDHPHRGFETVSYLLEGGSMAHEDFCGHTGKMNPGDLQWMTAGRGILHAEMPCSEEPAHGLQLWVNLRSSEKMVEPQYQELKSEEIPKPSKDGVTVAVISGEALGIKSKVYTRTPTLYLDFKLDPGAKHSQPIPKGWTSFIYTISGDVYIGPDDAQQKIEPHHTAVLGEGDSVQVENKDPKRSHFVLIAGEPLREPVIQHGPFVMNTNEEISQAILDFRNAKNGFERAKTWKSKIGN
Chain of UniProt P42338 (P42338 whole entry, looked up): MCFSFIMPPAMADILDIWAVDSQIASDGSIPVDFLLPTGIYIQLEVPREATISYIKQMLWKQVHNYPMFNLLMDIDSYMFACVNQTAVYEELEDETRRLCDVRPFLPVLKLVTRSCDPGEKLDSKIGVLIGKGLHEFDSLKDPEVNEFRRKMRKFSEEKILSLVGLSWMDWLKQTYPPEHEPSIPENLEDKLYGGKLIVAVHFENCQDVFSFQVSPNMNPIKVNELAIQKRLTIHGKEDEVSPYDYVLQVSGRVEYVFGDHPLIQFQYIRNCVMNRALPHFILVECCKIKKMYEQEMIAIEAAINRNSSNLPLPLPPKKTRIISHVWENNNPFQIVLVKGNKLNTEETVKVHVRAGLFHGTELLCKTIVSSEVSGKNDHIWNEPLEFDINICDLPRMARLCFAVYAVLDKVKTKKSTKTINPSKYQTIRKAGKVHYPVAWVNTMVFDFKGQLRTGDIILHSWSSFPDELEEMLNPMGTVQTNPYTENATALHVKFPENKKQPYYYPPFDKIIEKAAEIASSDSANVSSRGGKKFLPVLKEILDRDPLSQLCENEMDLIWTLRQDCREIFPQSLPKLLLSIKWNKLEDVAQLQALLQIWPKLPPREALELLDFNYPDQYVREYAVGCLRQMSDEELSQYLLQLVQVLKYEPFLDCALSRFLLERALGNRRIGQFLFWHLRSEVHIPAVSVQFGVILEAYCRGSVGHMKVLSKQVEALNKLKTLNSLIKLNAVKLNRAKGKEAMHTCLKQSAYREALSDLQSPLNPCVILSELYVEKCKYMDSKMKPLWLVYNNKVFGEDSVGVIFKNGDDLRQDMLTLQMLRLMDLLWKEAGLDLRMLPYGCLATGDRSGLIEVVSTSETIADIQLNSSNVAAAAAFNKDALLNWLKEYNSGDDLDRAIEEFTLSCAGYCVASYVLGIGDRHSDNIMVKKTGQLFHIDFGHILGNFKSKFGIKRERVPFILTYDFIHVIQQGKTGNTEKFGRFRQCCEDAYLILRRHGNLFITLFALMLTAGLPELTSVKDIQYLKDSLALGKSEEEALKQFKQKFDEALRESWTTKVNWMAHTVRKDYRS
Chain of UniProt O15355 (O15355 whole entry, looked up): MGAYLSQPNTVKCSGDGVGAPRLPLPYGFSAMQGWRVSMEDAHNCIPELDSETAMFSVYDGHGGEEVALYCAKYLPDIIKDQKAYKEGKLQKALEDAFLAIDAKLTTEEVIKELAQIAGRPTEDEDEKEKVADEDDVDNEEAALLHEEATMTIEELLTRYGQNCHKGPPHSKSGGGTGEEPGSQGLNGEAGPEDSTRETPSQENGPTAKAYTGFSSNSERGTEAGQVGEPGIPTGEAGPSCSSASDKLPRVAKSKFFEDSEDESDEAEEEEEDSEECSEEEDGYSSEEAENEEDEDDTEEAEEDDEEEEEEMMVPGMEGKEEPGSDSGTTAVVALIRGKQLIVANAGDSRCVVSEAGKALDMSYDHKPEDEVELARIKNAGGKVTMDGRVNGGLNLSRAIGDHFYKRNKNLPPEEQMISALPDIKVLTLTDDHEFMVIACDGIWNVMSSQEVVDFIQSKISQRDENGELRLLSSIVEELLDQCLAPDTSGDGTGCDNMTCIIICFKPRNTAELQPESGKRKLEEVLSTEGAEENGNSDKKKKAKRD
Chain of UniProt Q8WWY3 (Q8WWY3 whole entry, looked up): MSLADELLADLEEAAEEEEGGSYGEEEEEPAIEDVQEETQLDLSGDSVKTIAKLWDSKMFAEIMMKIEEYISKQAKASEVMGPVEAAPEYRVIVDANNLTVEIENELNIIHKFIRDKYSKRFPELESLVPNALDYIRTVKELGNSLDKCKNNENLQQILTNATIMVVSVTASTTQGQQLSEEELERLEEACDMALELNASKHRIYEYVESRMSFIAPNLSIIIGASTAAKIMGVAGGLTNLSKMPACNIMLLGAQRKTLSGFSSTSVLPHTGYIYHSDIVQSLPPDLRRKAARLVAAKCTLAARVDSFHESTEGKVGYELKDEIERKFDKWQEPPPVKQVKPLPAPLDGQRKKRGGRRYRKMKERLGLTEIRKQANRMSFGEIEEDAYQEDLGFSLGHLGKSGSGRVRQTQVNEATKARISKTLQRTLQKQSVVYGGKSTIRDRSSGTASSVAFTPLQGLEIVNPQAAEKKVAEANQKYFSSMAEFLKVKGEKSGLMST
Chain of UniProt Q92871 (Q92871 whole entry, looked up): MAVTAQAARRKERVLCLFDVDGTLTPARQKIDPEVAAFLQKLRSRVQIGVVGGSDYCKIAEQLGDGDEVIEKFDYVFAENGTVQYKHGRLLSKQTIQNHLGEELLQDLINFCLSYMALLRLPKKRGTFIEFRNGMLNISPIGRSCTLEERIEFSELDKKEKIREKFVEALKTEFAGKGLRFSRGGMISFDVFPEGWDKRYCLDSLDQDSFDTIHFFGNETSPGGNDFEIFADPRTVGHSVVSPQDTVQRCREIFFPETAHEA
Chain of UniProt Q9Y2Y1 (Q9Y2Y1 whole entry, looked up): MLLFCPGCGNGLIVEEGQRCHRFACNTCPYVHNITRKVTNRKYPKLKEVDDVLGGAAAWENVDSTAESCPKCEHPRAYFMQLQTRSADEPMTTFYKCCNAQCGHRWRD

| Target | log2 fold change [1] | log2 fold change [2] | log2 fold change [3] | log2 fold change [4] | log2 fold change (Nexturastat A) | log2 fold change (vemurafenib) | log2 fold change [5] | log2 fold change [6] | log2 fold change (givinostat) | log2 fold change (barasertib) | log2 fold change [7] | log2 fold change (volasertib) | log2 fold change [8] | log2 fold change (epoxomicin) | log2 fold change [9] | log2 fold change [10] | log2 fold change [11] | log2 fold change (rosiglitazone) | log2 fold change [12] | log2 fold change [13] |
| --- | --- | --- | --- | --- | --- | --- | --- | --- | --- | --- | --- | --- | --- | --- | --- | --- | --- | --- | --- | --- |
| PLBD2 (UniProt Q8NHP8) | -0.053 | 0.058 | 0.02 | -0.051 | -0.053 | -0.028 | 0.001 | -0.008 | 0.004 | -0.013 | -0.188 | -0.222 (active) | -0.034 | -0.015 | 0.024 | 0.029 | 0.008 | 0.009 | -0.029 | -0.21 |
| PPM1G (UniProt O15355) | 0.087 | -0.04 | -0.031 | 0.048 | -0.053 | 0.112 | 0.13 | 0.067 | 0.17 | 0.052 | -0.208 | -0.381 (active) | 0.066 | 0.087 | -0.001 | -0.073 | 0.098 | 0.089 | 0.017 | -0.025 |
| POLR2M (UniProt P0CAP2) | 0.007 | -0.014 | 0.027 | 0 | -0.019 | 0.021 | -0.062 | 0 | -0.031 | -0.009 | 0.084 | 0.026 | 0.013 | -0.018 | -0.022 | 0.034 | 0.004 | 0.045 | -0.028 | 0.037 |
| PIK3CB (UniProt P42338) | -0.034 | -0.009 | 0.024 | 0.054 | 0.013 | 0.022 | -0.001 | -0.041 | 0.052 | 0.077 | 0.017 | -0.224 (active) | 0.082 | 0.033 | -0.01 | -0.071 | 0.008 | 0.078 | 0.003 | 0.175 |
| PIP4P1 isoform 2 (UniProt Q86T03) | -0.018 | -0.001 | -0.019 | 0.039 | 0.035 | -0.198 | -0.063 | -0.002 | -0.037 | 0.001 | -0.058 | 0.112 | -0.003 | 0.008 | 0.009 | -0.074 | -0.012 | -0.016 | 0.076 | -0.262 |
| POMK (UniProt Q9H5K3) | 0.029 | -0.018 | 0.028 | 0 | -0.01 | 0.04 | 0.041 | 0 | 0.002 | 0.11 | -0.079 | -0.093 | 0.014 | -0.05 | 0.054 | 0.054 | -0.007 | 0.012 | 0.023 | -0.082 |
| POLD3 (UniProt Q15054) | -0.131 | -0.055 | 0.03 | 0.007 | -0.115 | 0.082 | 0.049 | 0.065 | 0.018 | 0.006 | -0.147 | -0.101 | 0.008 | 0.126 | -0.071 | -0.037 | 0.067 | 0.513 | 0.051 | -0.118 |
| PIR (UniProt O00625) | -0.063 | 0.325 (active) | 0.002 | -0.035 | -0.053 | 0.03 | 0.122 | 0.085 | -0.146 | 0.007 | -0.041 | -0.069 | -0.028 | 0.034 | 0.097 | -0.006 | 0.031 | 0.02 | -0.06 | -0.052 |
| PCBP2 isoform 3 (UniProt Q15366) | 0.054 | -0.024 | 0.065 | 0.149 | -0.006 | 0.056 | 0.129 | -0.004 | 0.031 | 0.013 | -0.069 | -0.263 (active) | 0.071 | 0.013 | -0.036 | -0.003 | 0.043 | 0.062 | -0.001 | -0.081 |
| PRPF31 (UniProt Q8WWY3) | 0.021 | -0.12 | 0 | 0.067 | -0.01 | -0.017 | 0.087 | 0.106 | 0.065 | 0.096 | -0.113 | -0.548 (active) | 0.172 | 0.049 | -0.058 | -0.079 | 0.181 | 0.104 | -0.041 | -0.348 |
| PCYT1B (UniProt Q9Y5K3) | 0.007 | 0.022 | 0.011 | 0.034 | -0.06 | 0.022 | 0.049 | -0.031 | 0.038 | 0.048 | -0.105 | -0.315 (active) | 0.08 | 0.001 | -0.033 | 0 | 0.012 | 0.041 | -0.007 | 0.035 |
| PPIL2 (UniProt Q13356) | 0.005 | -0.084 | 0.04 | 0.023 | -0.059 | 0.113 | 0.123 | 0.016 | 0.123 | 0.073 | -0.196 | -0.599 (active) | 0.159 | 0.142 | -0.098 | -0.031 | 0.08 | 0.043 | -0.019 | -0.022 |
| PCTP (UniProt Q9UKL6) | -0.007 | 0.004 | 0.052 | 0.039 | -0.003 | 0.005 | 0.066 | 0.026 | -0.035 | 0.013 | -0.017 | -0.012 | -0.067 | 0.039 | -0.058 | -0.055 | -0.005 | 0.025 | -0.011 | -0.279 (active) |
| POLR3K (UniProt Q9Y2Y1) | -0.028 | 0.098 | 0 | -0.014 | -0.04 | -0.067 | -0.066 | -0.038 | -0.013 | 0.003 | -0.077 | 0.056 | -0.018 | 0.067 | -0.061 | 0.038 | -0.048 | -0.045 | -0.012 | -0.01 |
| PMM1 (UniProt Q92871) | -0.164 | 0.007 | -0.037 | 0.027 | -0.037 | -0.007 | -0.012 | -0.165 | -0.013 | -0.003 | -0.029 | -0.239 | -0.024 | -0.002 | -0.025 | 0.08 | 0.009 | 0.047 | -0.061 | -0.018 |
| PTDSS1 (UniProt P48651) | 0.005 | -0.006 | 0.08 | -0.01 | 0.192 | -0.055 | 0.019 | -0.007 | 0.072 | 0.03 | 0.004 | 0.009 | -0.069 | -0.035 | -0.019 | 0.124 | 0 | 0.031 | 0.177 | -0.081 |
